# From PubChem BioAssay (NCI)
# Values joined by “and” are separate entries in the source; they are usually repeats but may differ in a detail not shown here. Identical values can stand only once. The panel holds about 83,000 compounds, 20% with a hit somewhere; the sample as a whole holds those more often.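 Step 1: grow cells in 96-well plates. Step 2: add test compound at a single concentration. Step 3: incubate 48 h. Step 4: record percent growth.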 Unmarked numbers belong to inactive results. Active and inactive are the calls of the source. How the source made its calls: active means growth percent below 10; inactive means the rest.
# System: HS 578T breast
# Assay: NCI-60 one-dose screen, 48 h (100 = growth as untreated, 0 = no growth, -100 = all killed)
# Conditions: 10 µM unless noted
row,SMILES,growth
1,CN(C)C(=O)c1cc2cnc(Nc3ccc(-c4csc5c(=S)cc(N6CCOCC6)oc45)cc3)nc2n1C1CCCC1,5.04% (active)
2,CN1CCN(c2ccc(/C=C/C(=O)c3ccc(O)cc3)cc2)CC1,95.7%
3,CCCCC(NC(=O)CN1C(=O)/C(=C/C(C)=C/c2ccccc2)SC1=S)C(=O)O (stereo unspecified),102%
4,CC1(Cc2ccccc2)CC2=C(C(=O)O1)C(c1ccccc1)NC(=O)N2 (stereo unspecified),109%
5,COc1ccc(-c2nc(Cl)c3c(C)nn(-c4ccc(F)cc4)c3n2)cc1,103%
6,CCCCn1c(C(=O)c2c[nH]c3ccccc23)n[nH]c1=S,91%
7,COc1ccc(/C=C2\COc3ccc(O)c(O)c3C2=O)c(OC)c1OC,27.9%
8,C=C(CN1CC=CCC1)[C@@H]1CC[C@]2(COC(C)=O)CC[C@]3(C)[C@H](CC[C@@H]4[C@@]5(C)CC[C@H](O)C(C)(C)[C@@H]5CC[C@]43C)[C@@H]12,103%
9,O=[N+]([O-])c1ccc(S(=O)Cc2ccccc2)c([N+](=O)[O-])c1 (stereo unspecified),118% and 95.2%
10,O=C(Cn1cc(CN2CCN(c3ccnc4cc(Cl)ccc34)CC2)nn1)Nc1cccc([N+](=O)[O-])c1,82.6%
11,Nc1n[nH]c2cccc(C#Cc3cccc(NC(=O)c4ccc(N5CCOCC5)c(C(F)(F)F)c4)c3)c12,-11.4% (active)
12,COC1=CC(=O)C(OC)=C(O)C1=O,113%
13,CONC1=Nc2cc(NC(N)=NCc3ccccc3)c(N(C)C3CCCCC3)cc2OC1,71.4%
14,Cc1ccc(NC(=O)c2ccc(CN3CCN(C)CC3)cc2)cc1Nc1nccc(-c2cccnc2)n1,90.1%
15,Fc1ccc(NC(c2ccc(F)cc2)C2CCN(CCCCc3ccccc3)CC2)cc1 (stereo unspecified),71.7%
16,COc1ccc2c(O)c(/C=C3\N=Nc4nc(C)ccc43)oc2c1CC1CCNCC1,57.9%
17,COc1ccc(C(=O)N/N=C/c2ccc(O)cc2O)cc1Nc1ccnc(C(F)(F)F)c1,55.4%
18,COc1ccc(-c2cc(-c3cc(OC)c(OC)c(OC)c3)c(C#N)c(=O)n2CCCCC(=O)O)cc1,87.7%
19,COc1cc(-c2[nH]ncc2Nc2ccc(Cl)cc2)cc(OC)c1OC,66%

row,SMILES,growth
1,Nc1ccc(S(=O)(=O)c2ccc(N)cc2)cc1,106% and 96.8%
2,C/C(=C(\c1ccc(OCCN2CCOCC2)cc1)c1ccc(OC(=O)C2CCCCC2)cc1)c1ccc(Cl)cc1,97.9%
3,CCN(CC)CCOc1ccc(/C(=C(\Cl)c2ccccc2)c2ccccc2)cc1,55%
4,CSc1nnc(-c2cc3c([nH]c4ccccc43)c(-c3cccc(O)c3)n2)n1-c1ccc(C)cc1,37.3%
5,COc1ccc(/C(C)=C(\c2ccc(OCCN3CCCCCC3)cc2)c2ccc(OC(=O)C3CCCCC3)cc2)cc1,-38.3% (active)
6,N=C1/C(=C2\NC3C=CC=CC3S2)C(c2ccc(Cl)cc2)C2C(=O)N(c3ccccc3)C(=S)N12 (stereo unspecified),99.2%
7,Nc1nc(Nc2cccnc2)sc1C(=O)c1ccccc1F,58.1%
8,COCCOc1cc2ncnc(N3CCN(S(=O)(=O)c4ccccc4Cl)CC3)c2cc1OCCOC,93.5%
9,O=C1/C(=C/c2ccc(F)c(F)c2)CN(C(=O)C(Cl)Cl)C/C1=C\c1ccc(F)c(F)c1,-38.5% (active)
10,O=C([C@H]1C[C@H]1c1ccc(S(F)(F)(F)(F)F)cc1)N1CCN(c2cc(Cl)ccc2C(F)(F)F)CC1,91.4%
11,O=C(NNc1ccccc1)c1ncc[nH]1,89.2%
12,COc1cccc(C2C(C#N)=C(N)Oc3cc(OCCCCCC[P+](c4ccccc4)(c4ccccc4)c4ccccc4)ccc32)c1 (stereo unspecified),-16.5% (active)
13,CCOC(=O)N(O)c1ccc(/C=C/c2ccccc2)cc1,94.4% and 112%
14,CN(C)CCN1C(=O)c2c(c3c4ccccc4n4c3c3c2c2ccccc2n3C2CC(O)C(O)C4(C)O2)C1=O (stereo unspecified),41.7%
15,O=C(CCCOc1ccc(Br)cc1)Nc1ncc(Cc2ccc(F)cc2)s1,74.3%
16,COc1cc(NC2CCCCC2O)c2nc(-c3ccc(Cl)cc3)ccc2c1 (stereo unspecified),85.4% and 138%
17,O=C(O)C1C2CCC1C(O)C2 (stereo unspecified),110% and 109%
18,C=C1CC[C@@H]2[C@](C)(COC(C)=O)[C@H](OC(C)=O)CC[C@@]2(C)[C@@H]1CC(Nc1ccc(S(=O)(=O)Nc2nccs2)cc1)C1=CCOC1=O (stereo partly specified),51.9%
19,Nc1nc(Nc2ccc(F)cc2)nn1C(=O)c1cc(Cl)ccc1Cl,56.1%

# System: NCI/ADR-RES ovarian
# Assay: as above
# Conditions: 10 µM unless noted
row,SMILES,growth
1,CN(C)C(=O)c1cc2cnc(Nc3ccc(-c4csc5c(=S)cc(N6CCOCC6)oc45)cc3)nc2n1C1CCCC1,14.1%
2,CN1CCN(c2ccc(/C=C/C(=O)c3ccc(O)cc3)cc2)CC1,99.9%
3,CCCCC(NC(=O)CN1C(=O)/C(=C/C(C)=C/c2ccccc2)SC1=S)C(=O)O (stereo unspecified),98%
4,CC1(Cc2ccccc2)CC2=C(C(=O)O1)C(c1ccccc1)NC(=O)N2 (stereo unspecified),106%
5,COc1ccc(-c2nc(Cl)c3c(C)nn(-c4ccc(F)cc4)c3n2)cc1,112%
6,CCCCn1c(C(=O)c2c[nH]c3ccccc23)n[nH]c1=S,107%
7,COc1ccc(/C=C2\COc3ccc(O)c(O)c3C2=O)c(OC)c1OC,27%
8,C=C(CN1CC=CCC1)[C@@H]1CC[C@]2(COC(C)=O)CC[C@]3(C)[C@H](CC[C@@H]4[C@@]5(C)CC[C@H](O)C(C)(C)[C@@H]5CC[C@]43C)[C@@H]12,98.3%
9,O=[N+]([O-])c1ccc(S(=O)Cc2ccccc2)c([N+](=O)[O-])c1 (stereo unspecified),90.9% and 90.6%
10,O=C(Cn1cc(CN2CCN(c3ccnc4cc(Cl)ccc34)CC2)nn1)Nc1cccc([N+](=O)[O-])c1,100%
11,Nc1n[nH]c2cccc(C#Cc3cccc(NC(=O)c4ccc(N5CCOCC5)c(C(F)(F)F)c4)c3)c12,14.4%
12,COC1=CC(=O)C(OC)=C(O)C1=O,101%
13,CONC1=Nc2cc(NC(N)=NCc3ccccc3)c(N(C)C3CCCCC3)cc2OC1,99.8%
14,Cc1ccc(NC(=O)c2ccc(CN3CCN(C)CC3)cc2)cc1Nc1nccc(-c2cccnc2)n1,101% and 91.4%
15,Fc1ccc(NC(c2ccc(F)cc2)C2CCN(CCCCc3ccccc3)CC2)cc1 (stereo unspecified),49.5%
16,COc1ccc2c(O)c(/C=C3\N=Nc4nc(C)ccc43)oc2c1CC1CCNCC1,104%
17,COc1ccc(C(=O)N/N=C/c2ccc(O)cc2O)cc1Nc1ccnc(C(F)(F)F)c1,64%
18,COc1ccc(-c2cc(-c3cc(OC)c(OC)c(OC)c3)c(C#N)c(=O)n2CCCCC(=O)O)cc1,102%
19,COc1cc(-c2[nH]ncc2Nc2ccc(Cl)cc2)cc(OC)c1OC,61.7%

row,SMILES,growth
1,Nc1ccc(S(=O)(=O)c2ccc(N)cc2)cc1,101% and 97.2%
2,C/C(=C(\c1ccc(OCCN2CCOCC2)cc1)c1ccc(OC(=O)C2CCCCC2)cc1)c1ccc(Cl)cc1,98%
3,CCN(CC)CCOc1ccc(/C(=C(\Cl)c2ccccc2)c2ccccc2)cc1,59.3% and 92.9%
4,CSc1nnc(-c2cc3c([nH]c4ccccc43)c(-c3cccc(O)c3)n2)n1-c1ccc(C)cc1,43.1%
5,COc1ccc(/C(C)=C(\c2ccc(OCCN3CCCCCC3)cc2)c2ccc(OC(=O)C3CCCCC3)cc2)cc1,-65.2% (active)
6,N=C1/C(=C2\NC3C=CC=CC3S2)C(c2ccc(Cl)cc2)C2C(=O)N(c3ccccc3)C(=S)N12 (stereo unspecified),95.8%
7,Nc1nc(Nc2cccnc2)sc1C(=O)c1ccccc1F,48.3%
8,COCCOc1cc2ncnc(N3CCN(S(=O)(=O)c4ccccc4Cl)CC3)c2cc1OCCOC,66.9%
9,O=C1/C(=C/c2ccc(F)c(F)c2)CN(C(=O)C(Cl)Cl)C/C1=C\c1ccc(F)c(F)c1,-18% (active)
10,O=C([C@H]1C[C@H]1c1ccc(S(F)(F)(F)(F)F)cc1)N1CCN(c2cc(Cl)ccc2C(F)(F)F)CC1,95.5%
11,O=C(NNc1ccccc1)c1ncc[nH]1,78.6%
12,COc1cccc(C2C(C#N)=C(N)Oc3cc(OCCCCCC[P+](c4ccccc4)(c4ccccc4)c4ccccc4)ccc32)c1 (stereo unspecified),85.2%
13,CCOC(=O)N(O)c1ccc(/C=C/c2ccccc2)cc1,74.7% and 63.2%
14,CN(C)CCN1C(=O)c2c(c3c4ccccc4n4c3c3c2c2ccccc2n3C2CC(O)C(O)C4(C)O2)C1=O (stereo unspecified),54.5%
15,O=C(CCCOc1ccc(Br)cc1)Nc1ncc(Cc2ccc(F)cc2)s1,73.6%
16,COc1cc(NC2CCCCC2O)c2nc(-c3ccc(Cl)cc3)ccc2c1 (stereo unspecified),84.5%
17,O=C(O)C1C2CCC1C(O)C2 (stereo unspecified),96.7% and 98.2%
18,C=C1CC[C@@H]2[C@](C)(COC(C)=O)[C@H](OC(C)=O)CC[C@@]2(C)[C@@H]1CC(Nc1ccc(S(=O)(=O)Nc2nccs2)cc1)C1=CCOC1=O (stereo partly specified),9.2% (active)
19,Nc1nc(Nc2ccc(F)cc2)nn1C(=O)c1cc(Cl)ccc1Cl,69.1%
